Source: the supplement of paper PMC13380429
Where a name gives a salt, the structure may show the parent alone. Unmarked numbers belong to inactive results.

system: Vero E6 infected with SARS-CoV-2; assay: inhibition of SARS-CoV-2 cytopathic effect; higher = more antiviral protection, active = above 15; details: 8.33 nM; 48 h

SMILES | inhibition of SARS-CoV-2 cytopathic effect
CC(=O)N(c1onc(C)c1C)S(=O)(=O)c1ccc(N)cc1 [sulfisoxazole-acetyl] | -3.48%
CCN(CC)CCCCN1c2ccccc2Oc2ccc(Cl)cc21 | -2.15%
COC1=C2C[C@@H](C)C[C@H](OC)[C@H](O)[C@@H](C)/C=C(\C)[C@H](OC(N)=O)[C@@H](OC)/C=C\C=C(/C)C(=O)NC(=CC1=O)C2=O [geldanamycin] | 2.06%
CO/N=C(\C(=O)N[C@@H]1C(=O)N2C(C(=O)O)=C(Cn3ccc(=N)n3CCO)CS[C@H]12)c1csc(N)n1 [Cefoselis sulfate] | -3.45%
COc1cc2c(cc1OC)-c1c/c(=N\c3c(C)cc(C)cc3C)n(C)c(=O)n1CC2 [trequinsin] | 2.01%
N[C@@H]1CCCN(c2c(/C=C3\SC(=O)NC3=O)cccc2-c2ccccc2)C1 | -3.14%
COc1ccc(N2CCOCC2)c2sc(NC(=O)N3CCC(C)(O)CC3)nc12 [tozadenant] | 8.03%
CC(C)n1nccc1-c1ncccc1COc1cccc(O)c1C=O [voxelotor] | -1.17%
CCN(CC)CCOc1ccc(Nc2ncc3cc(-c4c(Cl)cccc4Cl)c(=O)n(C)c3n2)cc1 | -0.21%
O=C(c1ccc(CN2CCOCC2)cc1)N1CCN(C2CC2)CC1 [bavisant] | 1.98%
Cc1cc2nc3c(=O)[nH]c(=O)nc-3n(C[C@H](O)[C@H](O)[C@H](O)COP(=O)(O)O)c2cc1C [riboflavin-5-phosphate-sodium] | 3.45%
COc1nc(N)nc2c1ncn2[C@@H]1O[C@H](CO)[C@@H](O)[C@@H]1O [nelarabine] | -1.48%
O=C(c1ccc2nccnc2c1)N1CCCCC1 [ampalex] | 0.88%
CCCCNc1ncc2c(-c3ccc(CN4CCN(C)CC4)cc3)cn([C@H]3CC[C@H](O)CC3)c2n1 | 2.77%
CCN(CC)CCNC(=O)c1ccccc1I | 1.7%
CCCN(CCC)S(=O)(=O)c1ccc(C(=O)O)cc1 [probenecid] | -2.02%
Clc1ccc(C2=CCC[C@H]3CC[C@@H]2N3)cn1 | 2.33%
O=C(CCc1ccc(O)cc1)c1c(O)cc(O)cc1O[C@@H]1O[C@H](CO)[C@@H](O)[C@H](O)[C@H]1O [phlorizin] | 0%
CCCCCCCCCCCCCC(=O)[O-].CCCCCCCCCCCCCC(=O)[O-].N[C@@H]1CCCC[C@H]1N.[Pt+2] [miriplatin] | -0.15%
O=C(NO)c1cnc(N2CCN(S(=O)(=O)c3ccc4ccccc4c3)CC2)nc1 | 2.59%

SMILES | inhibition of SARS-CoV-2 cytopathic effect
CO/N=C(\C(=O)N[C@@H]1C(=O)N2C(C(=O)O)=C(CSc3nc(=O)c(O)nn3C)CS[C@H]12)c1csc(N)n1 [ceftriaxone] | -0.8%
C=CC(=O)Nc1cccc(Oc2nc(Nc3ccc(N4CCN(C)CC4)cc3)nc3ccsc23)c1 [olmutinib] | 3.26%
CN1[C@@H]2CC[C@H]1C[C@@H](OC(=O)c1c[nH]c3ccccc13)C2 [tropisetron] | -1.1%
C#C[C@]1(OC(C)=O)CC[C@H]2[C@@H]3CCC4=C[C@@H](OC(C)=O)CC[C@@H]4[C@H]3CC[C@@]21C [ethynodiol-diacetate] | 3.73%
COC(=O)[C@H](NC(=O)c1cc(-c2ccccc2)nc2ccccc12)c1ccccc1 | 2.5%
CN(C)[C@@H]1C(O)=C(C(N)=O)C(=O)[C@@]2(O)C(O)=C3C(=O)c4c(O)ccc(Cl)c4[C@@H](O)[C@H]3C[C@@H]12 [demeclocycline] | 1.08%
CC1=C(CC(=O)O)c2cc(F)ccc2/C1=C\c1ccc([S+](C)[O-])cc1 (stereo not given) [sulindac] | -2.82%
CN1c2c([nH]c(N)nc2=O)NC[C@@H]1CNc1ccc(C(=O)N[C@@H](CCC(=O)O)C(=O)O)cc1 [metafolin] | 2.72%
O=C(Oc1cccc2cccnc12)c1ccccc1 [benzoxiquine] | 1.56%
O=C(O)/C=C/CO [trans-4-hydroxycrotonic-acid] | 3.93%
CC1(COc2ccc(CC3SC(=O)NC3=O)cc2)CCCCC1 (stereo not given) [ciglitazone] | -3.35%
O=C(Nc1ccc(Oc2ccc(Cl)cn2)c(Cl)c1)c1ccccn1 | -0.54%
Nc1ncnc2c1ncn2[C@@H]1O[C@H](COP(=O)(O)OP(=O)(O)OP(=O)(O)OP(=O)(O)OC[C@H]2O[C@@H](n3cnc4c(N)ncnc43)[C@H](O)[C@@H]2O)[C@@H](O)[C@H]1O [diadenosine-tetraphosphate] | 0.56%
CCc1ccc(/C=C2/SC(=S)NC2=O)cc1 | -6.5%
NS(=O)(=O)c1ccc(C(=O)O)cc1 [carzenide] | -0.09%
CN1C[C@@H]2C[C@H]1CN2c1cc2c(cc1F)c(=O)c(C(=O)O)cn2C1CC1 [danofloxacin] | -1.78%
NNc1nncc2ccccc12 [hydralazine] | 0.28%
COc1cccc(OC)c1OCCNC[C@H]1COc2ccccc2O1 | 0.6%
COc1cc2c(cc1OC)-c1cc3ccc(OC)c(OC)c3c[n+]1CC2 [palmatine-chloride] | 0.72%
CC(=O)OCC1=C(C(=O)O)N2C(=O)[C@@H](NC(=O)CSc3ccncc3)[C@H]2SC1 [cephapirin] | 4.78%
